Measurements from the supplement of paper PMC10681739.

Each sequence was assayed against RUNX1 (UniProt Q01196) (assay: RUNX1 binding intensity (PBM fluorescence) in presence of ETS1, normalised to RUNX1-only experiment (arbitrary fluorescence units); higher = stronger binding). Conditions: RUNX1 concentration 2 nM; ETS1 concentration 25 nM.
Protocol: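 Cooperative gcPBM on 36-bp genomic probes with neighbouring ETS1 and RUNX1 sites. Recombinant human RUNX1 (2 nM) was incubated alone or with ETS1 (25 nM) and detected with anti-RUNX1 antibody plus Alexa488 secondary. Values are medians over 4 replicate spots; the RUNX1+ETS1 data were normalised to the RUNX1-only data. The probes sit in constant array flanks that are not printed.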
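Also: Full-length recombinant human ETS1 or RUNX1 bound to double-stranded 36-bp genomic probes on microarrays, detected by protein-specific primary antibody and Alexa488 secondary, spot fluorescence as median of four replicate spots.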

RUNX1, sequence (Q01196 whole entry): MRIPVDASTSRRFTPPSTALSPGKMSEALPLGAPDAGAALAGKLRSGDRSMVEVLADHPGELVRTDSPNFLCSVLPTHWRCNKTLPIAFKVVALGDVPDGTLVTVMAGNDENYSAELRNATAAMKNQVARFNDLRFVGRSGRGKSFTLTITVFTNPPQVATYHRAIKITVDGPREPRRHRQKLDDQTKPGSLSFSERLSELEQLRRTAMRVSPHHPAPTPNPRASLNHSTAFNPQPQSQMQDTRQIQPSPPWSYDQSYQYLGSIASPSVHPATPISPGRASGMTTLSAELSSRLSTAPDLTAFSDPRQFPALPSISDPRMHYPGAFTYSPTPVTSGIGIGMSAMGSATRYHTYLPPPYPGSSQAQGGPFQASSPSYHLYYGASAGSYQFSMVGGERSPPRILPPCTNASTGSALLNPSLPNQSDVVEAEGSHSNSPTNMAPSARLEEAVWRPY

Sequence | RUNX1 binding intensity
GGGGGAAGCTTCCTGAGGTGAAATAGACCGCTGTGC | 960
TTACTTCCTGAGGGTGCACAGGCTGTGGTCGTCTAT | 2070
GAAACGTCACCCAGAGGAAACCCACAAGGGGCGTGG | 836
GGCAGCCGATGCATCCTGCGGTGTGTGGCCCTCAGA | 1040
CCGCTGAGAACAGGATGTGGGTGTCAGGAGGTGAAG | 1530
AGAATCGCATCAGGATGTGGTGAGGGAGCACATTTG | 969
TACAGCTTCCTTCACCCCACTTGTGGCCTGGGTTAC | 913
TTTGTTGTTCCGGGTGCGAGGCGGCCGCAGCTTCCA | 1180
GGCGAGGCTGAGAGGAAACCACACTCTCACTGGGGT | 921
GTGCCTTTTCATGTGGGATGTGGCTTCAAGGAGACC | 822
TGGGTGCCGGATTCGGTGAGTGTGGTTCTCATGATG | 895
GAGGGGAGGATGTCTGAGCTTTTAATTGTGGTTTCA | 943
CTTAGGACTTCCCGTAGATGGTGGTCTGTGCTAAGG | 1050
ACGAGAGTCTAGAGGAAACCAACCCGCAACTCACTG | 868
CTCAGGTTATCTAGGAAATCTACCGCACGCTAAAGT | 793
GCGAGCACTTCCGGTGTGTGAGCCTGCGGTTGCTAC | 3050
CGGCTAGGAAATAAAGAGCCTTCTCTCCGCGGTAGG | 2200
CTGAGACATCCTGATAATTCTGTGGGTTACCCCAAA | 1280
CTTTGTTACTTTGGGGAAATGTGGTTCTGCGCCACC | 927
AGCTCTAAGGTTCCGCCTGCGGGCAGCAAGCGGAGG | 902

Sequence | RUNX1 binding intensity
GCTAACGGAACCAGCACGCGGCCACCGCAGGAACCT | 869
CAACCCAAGGGGATGTGCTCACTGCGGTGAGGAGGC | 893
GGCGCTAGGCTTCCGGATCGCGGTGGGCGGAGTTCA | 1230
ATGGTCCAGGAAGATAAGGGCTGAAAACCACCCACT | 824
GGGCGGAAGGGGTTCGCACGCCAAGAACCGCCATGC | 683
TTACCCCGGCGGAACGGAGGCCTGCGGTCGCGGCGG | 1210
TATCGACAAAAGTTCCGGCCCGCGGTAGCGGAGGGA | 970
GAAAAATGAAGTTTCCGCAGTAACCACAACACAGCC | 2620
ACACCCCAGGAAGTGGCAGAGACCACAACAAGTCAG | 1910
TCCACAGCCGGTTCCGGCCGGTTCCCACAAGCCCCT | 1130
TTGATTGGAGCAGGATGTGGTCAGAACAGTATGCAG | 4860
CACTCCCCGAATCCGGTCTGCGGCGCGCTCGGGGCC | 1250
CCTGAAGCTCATGCGGAAAACCCACAAAGGGGTGCC | 828
GGGGGAGCAAGCGCCTTCCGCGGTCGCTGGGGGGAG | 812
TCTGGCTGGGTGTTGGGATGTGGTTAACCGGGTTGG | 876
CCCGGCCCAGGAAACTTCAGACTTCACCGCAGCTTC | 1030
GAGTGGGCGGAAATCCGTGCCTGGCAGACCACAAAG | 1500
CTTTCTGGTTTCCTTCCTTTTTGGTTTTGGTTTCAT | 2830
GCCGCCGTTTCCTGATTGGTTGTGGGTGGCTACCTC | 1660
CCCCTACTTCCCTTTTTGCTGGGCCGCAGTTTCGGT | 2220
